Most compounds without a hit are left out; they make up all but 10% or so of the library.
JMJD2A Tudor = JMJD2A Tudor domain (human) inhibition. O75164. 390,000 compounds, 4.4% hits. AlphaScreen JMJD2A-Tudor / H3K4me3 peptide binding. Potency, µM (series often up to 114 µM), inactives show top-dose activity change, negative = inhibition, usual class: inhibitors; note: % is set by controls: 0 for no effect and ±100 for the full control effect; nearly all actives have a fitted effect of over 50% in size
GLS inh = inhibitors of human glutaminase (GLS); Potency, µM (doses to about 45.5 µM), inactives show at the highest dose activity change, negative = inhibition, hits mostly inhibitors; 410,000 compounds, 0.21% hits; GLS enzymatic activity, qHTS titration; note: % is set by controls: 0 for no effect and ±100 for the full control effect
Target sequence (O94925 whole entry, looked up): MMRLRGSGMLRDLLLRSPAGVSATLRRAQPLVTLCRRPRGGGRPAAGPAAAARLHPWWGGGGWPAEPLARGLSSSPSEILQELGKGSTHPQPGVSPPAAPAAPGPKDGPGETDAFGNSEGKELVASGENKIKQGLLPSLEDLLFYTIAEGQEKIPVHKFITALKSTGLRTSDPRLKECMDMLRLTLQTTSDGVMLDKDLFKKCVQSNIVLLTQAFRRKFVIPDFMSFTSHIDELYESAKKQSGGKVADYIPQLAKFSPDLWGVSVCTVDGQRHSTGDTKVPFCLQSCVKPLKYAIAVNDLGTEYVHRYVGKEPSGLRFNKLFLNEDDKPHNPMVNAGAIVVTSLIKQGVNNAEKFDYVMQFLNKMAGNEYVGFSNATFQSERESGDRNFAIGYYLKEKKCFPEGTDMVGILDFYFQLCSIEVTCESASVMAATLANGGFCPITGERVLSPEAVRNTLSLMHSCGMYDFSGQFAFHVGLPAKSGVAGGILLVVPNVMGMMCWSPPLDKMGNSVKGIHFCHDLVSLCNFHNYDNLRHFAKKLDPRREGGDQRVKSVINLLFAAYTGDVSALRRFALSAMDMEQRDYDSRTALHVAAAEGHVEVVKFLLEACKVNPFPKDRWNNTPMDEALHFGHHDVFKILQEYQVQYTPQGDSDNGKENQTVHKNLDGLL
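hKGA; 45 mM KH2PO4 pH 8.2 + 0.02% Tween-20; cpd via pin tool; 1 mM Gln soln; GluOx/HRP/Amplex Red; RT 30 min; fluor. t0 & final.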
G9a block = inhibitors of human histone lysine methyltransferase G9a. G9a H3K9 monomethylation, AlphaScreen, 2 h. Potency, µM (top dose mostly 102 µM), without a hit: top-dose activity, negative = inhibition, most hits filed as inhibitors. 350,000 compounds, 8.8% hits. AID 504332; note: % is set by controls: 0 for no effect and ±100 for the full control effect; nearly all actives have a fitted effect of over 75% in size
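AlphaScreen read-out: biotin-H3K9 peptide (500 nM) methylation by 20 nM enzyme with 20 uM SAM, 2 h at room temperature after 15 min compound preincubation; anti-monomethyl H3K9 antibody plus donor/acceptor beads, 10 min dark.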
BAZ2B inh = blocks human BAZ2B | Potency, µM (titrated, usually from 114 µM), for the others: top-dose activity change, negative = inhibition, usual class: inhibitors | AlphaScreen BAZ2B-H3K14Ac peptide displacement | Q9UIF8 | 360,000 compounds, 4.4% hits | AID 504333; note: % is set by controls: 0 for no effect and ±100 for the full control effect; nearly all actives have a fitted effect of over 60% in size
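Complex of BAZ2B and biotin-H3K14Ac (50 nM apiece) forms over 30 min at RT, then faces library compounds up to 110 uM for another 30 min; AlphaScreen beads added, 20 min dark incubation, luminescence read.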
HP1b binding inh = blocks HP1-beta chromodomain binding to methylated histone tails | P83916 | AlphaScreen HP1-beta / biotin-H3K9me3 peptide binding | Potency, µM (top dose mostly 114 µM), for inactives: top-dose activity change, negative = inhibition, usual class: inhibitors | 390,000 compounds, 0.56% hits | AID 540317; note: nearly all actives have a fitted effect of over 70% in size
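HP1-beta protein (50 nM final) preincubated 30 min at room temperature with biotinylated H3(1-18)K9me3 peptide (50 nM) in PBS pH 7.4, 0.01% Tween-20, then compound added for 30 min. AlphaScreen streptavidin donor/nickel chelate acceptor beads (10 ug/mL final), 30 min dark, luminescence read.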
* hit, by the source's call; ? = inconclusive; nt = no result given; ! = a repeat was not active; [ ] = dose if it differs, or a comment. Calls come from the whole dose curve; as a rule, active = well fitted curve in the direction sought with a large enough effect; inconclusive = small, poorly fitted or top-dose-only effect, or another doubt; inactive = no such curve, though single readings can be large; an effect the other way counts as inactive or inconclusive. Potency is the fitted concentration of half-maximal effect.

SMILES | JMJD2A Tudor | GLS inh | G9a block | BAZ2B inh | HP1b binding inh
COc1ccccc1N1CCN(Cc2ccccc2)CC1 | 20µM* | 13% | 7%[0.501 µM] | 35µM* | ?
c1csc(CN2CCC3(CCNCC3)CC2)n1 | nt | nt | 4%[12.7 µM] | nt | nt
CN(C)CCN(C(=O)c1cc(Cl)sc1Cl)c1nc2ccc(F)cc2s1 | ? | 11% | 11µM* | ? | -14%
CCOc1ccc(N2C(=O)/C(=C/c3ccc(C)o3)C(=O)NC2=S)cc1 | 25µM* | ? | nt | ? | ?
COc1cc(CCN)c(OC)cc1Br | nt | -2%[99.4 µM] | nt | nt | nt
Cc1ccc(C2CC(=O)C(C=NCCN3CCN(C(=O)Cc4ccccc4)CC3)=C(O)C2)cc1 (centres undefined) | 2%[57.1 µM] | 1% | ? | 6% | 17%
CC1CC2CC(=O)CCC2(C)C2CCC3(C)C(O)CCC3C12 (centres undefined) | nt | -4% | nt | nt | nt
O=C(Nc1cccc2ncccc12)c1ccccc1Cl | -10% | 2% | 79µM* | ? | 2%
CSc1cccc(NC(=O)C2CCN(C(=O)c3cnn(-c4ccccc4)c3-n3cccc3)CC2)c1 | -34% | -3% | ? | ? | 2%
CC(=NCCCN1CCCCC1)c1c(O)n(Cc2ccccc2)c(=O)[nH]c1=O | -17% | -9% | -5%[12.7 µM] | -5% | 35%
COc1ccccc1NC(=O)N(Cc1ccco1)C1CCN(C(C)=O)CC1 | -13% | -7% | 6%[59 µM] | 4% | 50%
CCOc1cc(CNCCc2cccc(F)c2)ccc1OC | 1.4µM* | -1% | 22µM* | 45µM* | 71µM*
C=CCC1(C(C)CCC)C(=O)N=C(S)NC1=O (centres undefined) | nt | -28% | 3%[59 µM] | nt | nt
CC(=O)NS(=O)(=O)c1ccc(NC(=O)c2cccn(Cc3ccc(Cl)cc3)c2=O)cc1 | 1% | ? | -27%[59 µM] | 2% | 29%[57 µM]
C/C(=N\Nc1ccccc1)c1c(O)[nH]c(=O)[nH]c1=O | -6% | 32% | nt | -6% | 38%
Cc1c(O)c(=O)ccn1C | 16µM* | 26% | 1.6µM*! | 45µM* | 46%
O=C(N=Nc1c(O)[nH]c(=O)[nH]c1=O)C1COc2cc3ccccc3cc2O1 (centres undefined) | -15%[11.4 µM] | 4% | 50µM* | ? | -16%
CCC(C)N1C(=O)/C(=C\c2cnc(N(C)C)nc2)C(=O)NC1=S (centres undefined) | ? | ? | 7.9µM* | ? | -1%
Cc1cc(C=C2C(=O)N(C)C(=O)N(C)C2=O)c(C)n1-c1ccccc1 | -5% | -3% | 7.9µM* | -8% | 65%
CCCCCC1(C(C)C)C(=O)NC(=S)NC1=O | -4% | 0% | nt | nt | 37%
O=[N+]([O-])c1cccc(NP(=O)(N2CC2)N2CC2)c1 | -3% | -5% | nt | nt | 17%[57 µM]
C=CC[N+]1(C)CC[C@]23c4c5ccc(O)c4O[C@H]2C(=O)CC[C@@]3(O)[C@H]1C5 (some centres undefined) | ? | 44% | 1.6µM* | -7% | ?
COc1ccc(-c2n(-c3ccccn3)c3ccccc3[n+]2-c2ccccn2)cc1 | 3% | 1% | 3.2µM* | 4% | 30%
CCCc1[nH]nc2c1C1(C(=O)N(Cc3ccccc3)c3ccccc31)C(C(=O)OC)=C(N)O2 (centres undefined) | -25% | 5% | 50µM* | -33% | 13%
Cn1c(O)c(C=NCCCN2CCCC2=O)c(=O)n(C)c1=O | -8% | 4% | 1% | 5% | 1%
SMILES | JMJD2A Tudor | GLS inh | G9a block | BAZ2B inh | HP1b binding inh
Cc1nn(Cc2ccccc2)c(C)c1C(=O)OCC(=O)NCc1ccco1 | 2% | 10% | ? | -18% | 15%
CC(Cc1ccccc1)NCC(=O)Nc1cc(N(C)C)nc2ccccc12 (centres undefined) | 1.1µM* | 13% | ? | 35µM* | ?
Cc1cccc(OCC(O)CN2CC2)c1 (centres undefined) | nt | -2% | nt | nt | nt
Oc1ccc2c3c1O[C@H]1[C@@H](O)CC[C@@]4(O)C(C2)N(CC2CCC2)CCC314 (some centres undefined) | nt | 3% | 31%[12.7 µM] | nt | nt
COc1cc(Br)cc(CN2CCN(C)CC2)c1O | -16% | 43% | ? | ? | 20%
Nc1ccc(Cl)cc1 | nt | 16%[99.4 µM] | nt | nt | nt
COc1ccc(CN2CC=C(c3ccc(F)cc3)CC2)cc1Br | -16% | -3% | 21% | -29% | 88%
O=[N+]([O-])c1cc(-n2cnnn2)c(O)c([N+](=O)[O-])c1 | -12%[11.4 µM] | 1% | 50µM* | -19% | 50%
O=C(Nc1ccc(Cl)c(Cl)c1)c1ccco1 | 7% | -1% | nt | ? | 35%
O=C(O)CCC(=O)NCCC1=c2ccccc2=N/C1=C\c1c(O)n(Cc2ccc(F)cc2)c(=S)[nH]c1=O | 32µM* | ? | nt | 32µM* | 32µM*
O=C1C2CCCN2C(c2cccnc2)N1c1cccc(Cl)c1 (centres undefined) | -1% | 1% | -1% | 6% | 25%
CCOC(=O)Cn1c(C)[n+](C)c2cc(Cl)c(Cl)cc21 | 28µM* | 0% | 45µM* | -1% | 2%
CCn1c(C)[n+](CC(O)COCC2CC=CCC2)c2ccccc21 (centres undefined) | ? | -4% | 10µM* | -1% | 13%
CCOC(=O)c1ccc(N2C(=O)CC(N3CCC(O)(c4ccc(Br)cc4)CC3)C2=O)cc1 (centres undefined) | -4% | 5% | 50µM* | 28% | 48%
CC(=O)c1cn(Cc2ccc(F)cc2)c2ccccc12 | -2% | -4% | 14% | -33% | 23%
Cc1cccc(N2C(=O)NC(=O)/C(=C\C=C\c3ccco3)C2=O)c1 | ? | 27% | 4µM* | ? | -20%
COc1ccc(CCNc2nccn(-c3ccc(C)c(C)c3)c2=O)cc1OC | -25% | 5% | ? | 45µM* | ?
O=C(c1ccco1)N1CCC2(CC1)CN(Cc1ccncc1)C2 | nt | nt | 9%[12.7 µM] | nt | nt
Cc1cc(N2CCOCC2)ccc1/C=C1\C(=O)NC(=O)N(c2ccccc2)C1=O | -1% | -6% | -34%[12.7 µM] | ? | 49%
COc1ccc(CC(=O)Nc2ccc(C#N)c(Cl)c2)cc1S(=O)(=O)N1CCOCC1 | -10% | 24% | 40µM* | ? | 18%
O=C1NC(=O)N(c2ccc3c(c2)OCO3)C(=O)/C1=C/c1cccs1 | -35% | 19% | 11µM* | -16% | 19%
O=c1c2ccccc2nc(CNc2ccccc2)n1-c1ccccc1 | -24% | 8% | 32µM* | -12% | 45%
COc1cc([C@@H]2c3cc4c(cc3C[C@H]3COC(=O)[C@@H]32)OCO4)cc(OC)c1O | -12% | nt | nt | nt | 22%
Cc1cc(=O)oc2c(C)c(OCC(=O)N3CCC(C(=O)O)(c4ccccc4)CC3)ccc12 | -5% | -6% | -4%[12.7 µM] | 0% | 28%
Cc1cccc(C(=O)NC(Oc2ccccc2)C(Cl)(Cl)Cl)c1 (centres undefined) | 40µM* | -21% | 4%[59 µM] | 10% | 0%
O=C(N/N=C/c1c(O)n(Cc2ccc(F)cc2)c(=O)[nH]c1=O)c1ccccc1 | ? | 12% | 1% | 79µM* | 41%

Assay outcomes: PubChem BioAssay, National Center for Advancing Translational Sciences (NCATS)
